The results in this text go back to PubChem BioAssay (EPA / NIEHS).

Activity calls are given as the source filed them. The calls were made as follows: active = hit-call score of the fitted dose curve at least 0.9, where 1 is the maximum; inactive = score below 0.9.

The experiment can be described thus: CCTE_Harrill_HTTr_Viability_MCF7: CCTE's 6-hour Cell Viability Assessment for the High-Throughput Transcriptomics (HTTr) Platform, in MCF-7 cells cultured in DMEM + 10% fetal bovine serum, Harrill Lab (AID 2284010). An outline of the steps: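 Eight-point concentration series, six-hour exposure. Propidium iodide exclusion imaged to assess membrane integrity as a cytotoxicity readout; bidirectional fitting was done with DMSO as negative control and activity baseline.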
Regarding `Oc1c(Cl)cc(Cl)cc1Cl`, the result was inactive. Consider `CCOC(=O)OC1=C(c2cc(C)ccc2C)C(=O)NC12CCC(OC)CC2` (stereo not given), for which the result was inactive.

As for `Oc1ccc(Cc2ccc(O)cc2)cc1`, the result was inactive.

As for `Oc1cc(Cl)c(Cl)cc1Cl`, the outcome was inactive. The value for `OCCCCO` was “inactive”; that for `CNC(=O)CSP(=O)(OC)OC` was “inactive”. Consider `O=C(Cc1ccccc1)OCCc1ccccc1`, for which the result was inactive.

Take `OC(Cc1ccccc1Cl)(Cn1[nH]cnc1=S)C1(Cl)CC1` (stereo not given): the result was inactive. Turning to `O=C(O)C1(c2ccc3c(c2)OC[C@H](Cc2ccc(-c4ccccc4)cc2)[C@H]3O)CCCC1`, the outcome was inactive. Take `CNC(=O)O/N=C/C(C)(C)S(C)(=O)=O`: the result was inactive. For `O=C(N[C@H]1CN2CCC1CC2)c1ccc2c(c1)OCCO2`, the result was inactive. `CN(C)C(=S)S`: the result was inactive. As for `Clc1cnc(Oc2ccc(Oc3ncc(Cl)cc3Cl)cc2)c(Cl)c1`, the outcome was inactive. The value for `O=S1OC[C@@H]2[C@H](CO1)[C@]1(Cl)C(Cl)=C(Cl)[C@@]2(Cl)C1(Cl)Cl` (stereo not given in full) was “inactive”; that for `O=C(O)COc1cc(Cl)c(Cl)cc1Cl` was “inactive”.
